Screening results deposited in PubChem by several laboratories.
Compounds with a hit are over-represented: about 3.3% of the library has one in this group of screens.
C2C12 statin: suppressors of simvastatin-induced myotoxicity in C2C12 myotubes; ATP luminescence, 48 h; scaled: DMSO 0, geranylgeraniol control 100; rescue of ATP level, % at 7.49 µM; hit rate 0.78% among 330,000;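 active = mean ATP rescue above about 67%, or every replicate alone reaching that limit, limit read from the data, passing the limit was not always enough; inconclusive = no clear call, values can overlap the other calls; inactive = mean under the limit and some replicate under it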;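 also: myotubes were challenged with 10 µM simvastatin during compound exposure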
esBAF inh: inhibitors of esBAF chromatin remodeling in mouse ES cells. hit rate 2% among 350,000. reporter increase, % at 12.5 µM. Bmi1-luciferase knock-in reporter, 24 h; 100% = twice the neutral-well signal; in the data active = activation above about 40%; inconclusive = no clear call, values can overlap the other calls;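 also: 0% = median of the plate's neutral control wells and 100% = double that signal; a rise in the Bmi1 reporter signal indicates esBAF inhibition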
FXN GAA850 act: activators of GAA850 frataxin (FXN) promoter | hit rate 0.56% among 360,000 | activation, % at 6 µM | HEK293 lucGAA850 FXN promoter luciferase reporter, 24 h; percent of 10 µM SAHA response;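 active = activation above the average of all compounds screened plus 3 SD, cutoff fixed separately per campaign, cut at about 7.5% in these data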;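 also: 0% = DMSO wells and 100% = 10 µM SAHA wells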
MITF act: MITF TRPM1 promoter activation in melanoma cells | SK-MEL-5 TRPM1-promoter luciferase, 24 h; % of positive control, neutral wells = 0 | activation, % at 12.5 µM | hit rate 0.75% among 300,000 | AID 588334;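 active = mean activation of at least 80% with every replicate also reaching 80%; inconclusive = mean reaches 80% but some replicate falls short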;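 also: 0% = neutral control wells and 100% = parthenolide positive control wells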
Wnt bcat act: activators of Wnt/beta-catenin signaling. hit rate 1.2% among 300,000. AID 743398. activation, % at 9.35 µM. Wnt/beta-catenin reporter cell assay, activator, plate reader; in the data active = activation above about 30%, passing the limit was not always enough; inconclusive = no clear call, values can overlap the other calls;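 also: 0% = neutral control wells and 100% = positive control wells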
* = called active by the depositor; u = inconclusive; x = not tested or not shown.

SMILES	C2C12 statin	esBAF inh	FXN GAA850 act	MITF act	Wnt bcat act
O=C(OCCc1cc2ccccc2c(=O)o1)c1cccs1	-10.5	74.6*	3.2	92.9*	-0.2
COc1ccc(NC(=O)CN2CCN(C(C)=O)CC2)cc1S(=O)(=O)N1CCOCC1	-11.3	-0.8	-2.2	-1.9	0.3
Cc1ccnc(N2CCCC(C(=O)NCc3cccs3)C2)n1 (stereo not given)	11.1	-0.4	0.0	-2.4	-6.2
COc1cc(/C=C(\C#N)C(=O)Nc2cccc(C(=O)O)c2)ccc1OCc1ccc(Cl)cc1	22.0	7.0	3.7	33.5	34.5*
CC1=CC(C)(C)N2C(=O)C3(C(C#N)=C(N)Oc4cc(C)oc(=O)c43)c3cc(C)cc1c32 (stereo not given)	x	-0.2	-1.2	x	x
O=C(Nc1ccc(S(=O)(=O)N2CCOCC2)cc1)c1ccc([N+](=O)[O-])o1	87.7*	18.4	4.6	-47.3	-2.2
CCn1nc(C(=O)OCC(=O)Nc2nc(-c3ccc(OC)cc3)cs2)c2ccccc2c1=O	-4.7	56.8*	3.3	68.2	x
Oc1ccc(-c2nc3ccccn3c2NCc2ccco2)cc1	80.9*	-5.8	2.2	17.0	x
O=C(NC(=S)Nc1ccccc1Cl)c1ccco1	-34.9	58.2*	3.4	50.0	2.3
c1ccc(Cn2nnc(-c3ccccc3)n2)cc1	15.1	44.2*	0.2	48.5	21.7
Cc1ccc(/C=N/NC(=O)c2cccs2)s1	-10.4	50.2*	4.9	62.4	x
Cc1nc2nc(-c3ccccc3)nn2c(C)c1Cl	x	x	5.8	18.3	x
C[C@@H]1CCCCO[C@@H](CN(C)C(=O)c2ccccc2)[C@H](C)CN([C@@H](C)CO)C(=O)c2cc(NS(=O)(=O)c3cccs3)ccc2O1	90.4*	-1.4	x	x	x
Cc1ccc(C(=O)CC(=O)c2ccccc2C)c(O)c1	-7.6	62.2*	-0.4	-9.1	11.9
Nc1c2c(nc3ccccc13)CCCC2=O	x	x	0.6	x	5.1
Cc1cc(Cl)cc2sc(NC(=O)c3ccco3)nc12	4.4	16.9	1.8	88.2*	x
O=C(O)c1c2c(nc3ccc(S(=O)(=O)N4CCC(C(=O)NCc5ccccc5Cl)CC4)cc13)CCCC2	76.9*	-7.0	0.0	-3.9	0.3
CCOC(=O)c1sc2nc(C3CC3)cc(-c3ccc(OC)cc3)c2c1N	98.1*	-5.9	-1.5	-4.9	x
Cc1nc(N)sc1-c1csc(N(C)c2ccc(O)cc2)n1	94.0*	43.5*	7.2	37.7	-2.7
Cc1ccc(S(=O)(=O)N(C)C[C@H]2OCCCC[C@H](C)Oc3ccc(NC(=O)NC4CCCCC4)cc3C(=O)N([C@H](C)CO)C[C@H]2C)cc1	x	-2.4	x	x	x
COc1ccc(NC(=S)NCCSc2ccc(C)cc2)c(OC)c1	x	x	-0.7	7.2	61.0*
CC(C)n1cc(/C=C2/NC(=O)N(c3cccc(Cl)c3)C2=O)c2ccccc21	-3.4	-4.1	-6.4	x	x
CCC(C)[C@H](NC(=O)Nc1ccc(C(C)=O)cc1)C(=O)OC (stereo not given in full)	92.6*	-1.4	0.7	1.6	x
O=c1[nH]c2ccccc2cc1-c1nnn(-c2ccc(Cl)c(Cl)c2)n1	-2.0	1.2	-0.6	-2.3	2.7
O=C(N[C@@H]1CC[C@H](CCNC(=O)C2CCC2)O[C@@H]1CO)c1ccccn1	-4.1	-2.2	x	x	x
SMILES	C2C12 statin	esBAF inh	FXN GAA850 act	MITF act	Wnt bcat act
C[C@H]1CN([C@@H](C)CO)S(=O)(=O)c2ccc(/C=C/c3ccccc3)cc2O[C@@H]1CN(C)C(=O)Nc1ccc(F)cc1	-30.2	0.6	x	x	x
Cn1c2ccccc2c(=O)c2c(=O)n(-c3ccc(F)cc3)c(-c3cccs3)nc21	x	x	-1.4	11.9	51.4*
Cc1ccc(-c2nc(N)c3c(-c4ccc(C)cc4)nn(C(C)(C)C)c3n2)cc1	-19.5	3.7	2.8	-8.2	x
c1ccc(-c2cc3ccccc3cn2)cc1	8.5	62.3*	3.3	63.3	47.6*
Cc1ccc(OCc2ccc(C(=O)Nc3nccs3)o2)cc1	4.2	21.4	3.4	x	x
CCCCC(=O)Nc1cccc(NC(=O)c2ccc3c(c2)OCO3)c1	x	x	0.2	x	x
CCNC(=O)[C@@H]1[C@@H](CO)[C@@H]2Cn3c(ccc(C4=CCCC4)c3=O)[C@H]1N2C(=O)CC	0.4	1.7	x	x	x
CCOC(=O)CNC(=O)CSc1nc(C)cc(C)c1C#N	7.0	-11.1	-1.1	11.1	-1.6
Cc1cc(S(=O)(=O)NC2CCCCC2)ccc1OCC(=O)N1CCOCC1	x	x	-0.7	5.1	-2.3
S=C(NCCC1=CCCCC1)Nc1ccc(Cl)cc1	-2.1	64.4*	-0.3	53.7	10.5
Cc1[nH]c2ccccc2c(=O)c1SC(F)(F)C(F)C(F)(F)F (stereo not given)	104.0*	2.2	1.2	-11.4	x
CCOC(=O)c1ccc(Nc2ccc(C(C)=O)cc2)cc1	-0.1	76.2*	x	x	13.4
CN(O)/C=c1/ccc2c(n1)C(=O)C=CC=2	92.9*	4.5	1.8	-15.5	0.5
CS(=O)(=O)Nc1ccc2c(c1)[C@H]1C[C@@H](CC(=O)N3CCOCC3)O[C@H](CO)[C@H]1O2	3.8	0.8	x	x	x
CN1CCN(Cc2cc(Cl)c3cccnc3c2OC(=O)c2cccs2)CC1	x	x	0.0	-29.3	62.0*
O=C(CCCc1ccccc1)c1ccccc1	-18.9	23.1	5.0	91.8*	31.4*
O=C(O)/C=C1\NC(=O)c2ccccc21	103.5*	-5.4	1.3	x	-1.8
CCCC(=O)Nc1ccc2c(c1)C(=O)N(C)C[C@@H](OC)[C@H](C)CN(C(=O)c1ccccn1)[C@@H](C)CO2	-8.3	-1.9	x	x	x
O=C(Nc1cc(F)c(Br)cc1F)c1ccc(Cl)cc1	x	x	2.5	75.1	49.0*
CC(=O)N[C@H]1CC[C@@H](CC(=O)NCc2ccc(Cl)cc2)O[C@@H]1CO	5.1	4.1	x	x	x
O=C1/C(=C/c2ccco2)CCC1C1CCCC1 (stereo not given)	12.2	17.4	-1.0	19.5	37.9*
Cc1nnc(NC(=O)c2sc3ccccc3c2Cl)s1	x	x	3.7	28.9	27.8
C[C@@H]1CN([C@@H](C)CO)C(=O)c2cc(Br)cnc2O[C@H]1CN(C)CC1CCCC1	-2.5	-1.7	x	x	x
O=C(C[C@@H]1C=C[C@@H](NS(=O)(=O)c2cccc(F)c2)[C@H](CO)O1)NCc1ccc2c(c1)OCO2	1.5	-3.6	x	x	x
Nc1c(-c2cccc(Cl)c2)cnn1-c1cccc(C(F)(F)F)c1	-12.0	28.0	0.8	x	x
SMILES	C2C12 statin	esBAF inh	FXN GAA850 act	MITF act	Wnt bcat act
COC(=O)c1cc(Br)c(=O)n(CCN2CCOCC2)c1	104.3*	-4.3	-2.2	-8.6	0.6
C[C@@H]1CN([C@H](C)CO)S(=O)(=O)c2ccc(C#CC3(O)CCCC3)cc2O[C@H]1CN(C)C(=O)Cc1cccnc1	-15.4	1.3	x	x	x
CC1CCCC(NC(=O)COC(=O)CCC(=O)c2cccs2)C1C (stereo not given)	0.8	-1.6	-0.7	-8.2	-1.1
O=C(Cc1csc(NC(=O)Nc2ccc(Cl)cc2)n1)NCc1cccnc1	6.1	44.6*	2.1	42.6	11.8
NC(=O)c1cc(Cl)ccc1OCC(=O)Nc1ccc2c(c1)OCO2	-27.3	-48.4	4.7	57.3	67.8*
O=C(C[C@H]1CC[C@H]2[C@@H](COC[C@@H](O)CN2C(=O)c2ccccc2)O1)Nc1nccs1	-5.2	7.8	x	x	x
COCCNc1oc(-c2ccc(Cl)cc2)nc1C#N	x	x	1.1	81.3*	43.1*
CCc1c(C)[nH]c(C(=O)OCc2ccccc2)c1C	x	x	4.4	29.4	2.8
Cc1cc(C)n2nc(C(=O)OCC(=O)N(CC(C)C)C3CCS(=O)(=O)C3)nc2n1 (stereo not given)	96.1*	x	-1.1	3.5	-3.3
